Measurements as given in PMC7826789 (International Journal of Molecular Sciences, 2021).

Tests used:
Conditions in all cases: Compound Concentration (nM):1000
KIT-autoinhibited = test system: KIT-autoinhibited
KIT = test system: KIT
LATS1 = test system: LATS1
LATS2 = test system: LATS2
LCK = test system: LCK
LIMK1 = test system: LIMK1
LIMK2 = test system: LIMK2
LKB1 = test system: T1, LKB1
T1 construct: gene STK11

LOK = test system: T2, LOK
T2 construct: gene STK10

LRRK2(G2019S) = test system: LRRK2(G2019S)
LRRK2 = test system: LRRK2
LTK = test system: LTK
LYN = test system: LYN
LZK = test system: T3, LZK
T3 construct: gene MAP3K13

MAK = test system: MAK
MAP3K15 = test system: MAP3K15
MAP3K1 = test system: MAP3K1
MAP3K2 = test system: MAP3K2
MAP3K3 = test system: MAP3K3
MAP3K4 = test system: MAP3K4
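Note: KINOMEscan scanMAX binding as percent activity remaining versus control; lower means stronger binding.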

| Compound | Percent Control (KIT-autoinhibited) [%] | Percent Control (KIT) [%] | Percent Control (LATS1) [%] | Percent Control (LATS2) [%] | Percent Control (LCK) [%] | Percent Control (LIMK1) [%] | Percent Control (LIMK2) [%] | Percent Control (LKB1) [%] | Percent Control (LOK) [%] | Percent Control (LRRK2(G2019S)) [%] | Percent Control (LRRK2) [%] | Percent Control (LTK) [%] | Percent Control (LYN) [%] | Percent Control (LZK) [%] | Percent Control (MAK) [%] | Percent Control (MAP3K15) [%] | Percent Control (MAP3K1) [%] | Percent Control (MAP3K2) [%] | Percent Control (MAP3K3) [%] | Percent Control (MAP3K4) [%] |
| --- | --- | --- | --- | --- | --- | --- | --- | --- | --- | --- | --- | --- | --- | --- | --- | --- | --- | --- | --- | --- |
| NS(=O)(=O)c1ccc(N/N=C2\C(=O)Nc3ccc(C(=O)NCCc4c[nH]cn4)cc32)cc1 [GW300660X] | 93 | 100 | 100 | 100 | 100 | 100 | 100 | 100 | 100 | 71 | 78 | 100 | 100 | 100 | 100 | 100 | 47 | 82 | 96 | 100 |
| O=C1Nc2ccc(C(=O)c3ccco3)cc2C1=Cc1cc(Cl)c(O)c(Cl)c1 [GW406108X] | 82 | 62 | 100 | 92 | 89 | 100 | 100 | 100 | 94 | 6.9 | 13 | 93 | 86 | 94 | 100 | 90 | 63 | 96 | 78 | 100 |
| CC1=C(C(=O)Nc2ccc3[nH]ncc3c2)C(c2ccc(Cl)c(Cl)c2)CC(=O)N1 (centres unmarked) [GSK299115A] | 100 | 100 | 60 | 1.5 | 80 | 94 | 63 | 100 | 71 | 100 | 96 | 84 | 100 | 79 | 100 | 84 | 76 | 85 | 85 | 100 |
| COc1ccc2c(-c3ccnc(Nc4cccc(OC(F)(F)F)c4)n3)cnn2n1 [GW810372X] | 81 | 86 | 100 | 91 | 100 | 94 | 100 | 100 | 100 | 86 | 72 | 100 | 100 | 100 | 100 | 100 | 70 | 96 | 90 | 71 |
| COc1cc(/C=N/Nc2ncnc3[nH]ncc23)ccc1O [GW578748X] | 57 | 56 | 100 | 52 | 42 | 100 | 100 | 100 | 100 | 49 | 54 | 100 | 86 | 100 | 100 | 96 | 49 | 67 | 85 | 93 |
| Cc1cc(O)cc(C)c1/C=C/c1cncc(C(N)=O)c1 [GW435821X] | 77 | 2.1 | 100 | 96 | 25 | 100 | 100 | 100 | 100 | 74 | 81 | 100 | 38 | 100 | 100 | 100 | 65 | 79 | 59 | 100 |
| Cl.c1ccc(Cc2nc3ccc(Nc4ncnc5ccccc45)cc3[nH]2)cc1 [GR269666A] | 100 | 94 | 100 | 100 | 88 | 100 | 100 | 100 | 100 | 100 | 100 | 100 | 93 | 100 | 100 | 100 | 100 | 100 | 100 | 100 |
| NS(=O)(=O)c1ccc(N/N=C2\C(=O)Nc3ccc(-c4cnco4)cc32)cc1 [GW276655] | 81 | 58 | 56 | 65 | 89 | 60 | 67 | 100 | 92 | 17 | 44 | 100 | 100 | 62 | 100 | 75 | 100 | 79 | 74 | 82 |
| CN(C)CCNC(=O)Nc1ccc(N(C)c2ccnc(Nc3ccc(CS(C)(=O)=O)cc3)n2)cc1.Cl [GW830900A] | 59 | 0.1 | 92 | 88 | 93 | 85 | 100 | 83 | 14 | 76 | 83 | 100 | 100 | 75 | 100 | 100 | 82 | 69 | 84 | 99 |
| COc1cc2ncn(-c3cc(O[C@H](C)c4ccccc4Cl)c(C(N)=O)s3)c2cc1OC [GSK237701A] | 100 | 49 | 99 | 86 | 52 | 100 | 54 | 75 | 0.3 | 69 | 70 | 26 | 81 | 70 | 100 | 100 | 2.6 | 84 | 83 | 100 |
